Assay results: PubChem BioAssay AID686979 (National Center for Advancing Translational Sciences (NCATS), 2013)
Hit rate of the full screen: of about 420,000 compounds, about 50,000 (12%) were called active. Another 26% or so got no clear call; they are omitted. The call rests on the fitted dose curve; in most records, active means well fitted inhibition curve with a large enough effect; inconclusive means small, poorly fitted or top-dose-only effect; inactive means flat fitted curve, though single readings scatter. The entries come from a sample that favours actives as a whole.

Assay: qHTS for Inhibitors of human tyrosyl-DNA phosphodiesterase 1 (TDP1): qHTS in cells in presence of CPT; further: nearly all actives have a fitted effect of over 55% in size
Details: chicken DT40 Tdp1-/-;hTDP1 cells + 20 nM CPT, ATP luminescence, 48 h; series mostly up to 46.2 µM; activity change, negative = growth inhibition: at the top concentration
Outline: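 Chicken DT40 Tdp1-/- cells stably complemented with human TDP1 were seeded at 400 cells/well in medium containing 20 nM camptothecin, exposed to pin-transferred compounds, and grown at 37 °C for at least 48 hr. Viability was read as ATP luminescence.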
On the % scale 0 is the no-effect control and ±100 the full control effect; potency means the concentration at half of the fitted maximal effect.

SMILES	activity change, negative = growth inhibition	Potency
CC1=CC(C)(C)Nc2ccc(OC(=O)CN3C(=O)C4CCCCC4C3=O)cc21 (centres undefined)		1.64 µM (active)
O=C(CSc1oc(-c2ccccc2)nc1S(=O)(=O)c1ccc(Br)cc1)NC1CCCCC1	1.11% (inactive)	
Cc1ccc(SCC(=O)Nc2ccc3c(c2)OCCO3)cc1	0.128% (inactive)	
O=C(NC(Nc1nc2ccc([N+](=O)[O-])cc2s1)(C(F)(F)F)C(F)(F)F)c1ccccc1		0.461 µM (active)
O=C(OCc1cc(Cl)ccc1OC(F)F)c1cccnc1	6.56% (inactive)	
CCN1CCN(C(=O)CN(C)S(=O)(=O)c2ccc3ccccc3c2)CC1	-28.4% (inactive)	
COc1cccc(NC(=O)Cn2c3ccc(F)cc3c3nc4n(c(=O)c32)CCS4)c1	-6.67% (inactive)	
O=P(O)(O)C(O)c1ccc2ccccc2c1 (centres undefined)	0.0947% (inactive)	
O=C(CCCn1c(=O)c2sccc2n(CC(=O)NCC2CCCO2)c1=O)NCc1ccco1 (centres undefined)	2.51% (inactive)	
COc1ccc(OCCCn2c(C3CC(=O)N(c4ccc(F)cc4)C3)nc3ccccc32)cc1 (centres undefined)		18.4 µM (active)
CC1(c2ccc(Cl)cc2Cl)NC(=O)N(CC(=O)Nc2cccnc2Cl)C1=O (centres undefined)	-12% (inactive)	
CN1CCN(Cc2c(C(=O)N3CCc4ccccc4C3)nc3ccc(Cl)cn23)CC1	-25.8% (inactive)	
O=C(c1cc(COc2ccc(F)cc2F)on1)N1CCOCC1	8.14% (inactive)	
Cc1cccc(NC(=O)CSc2nc3c(oc4ccccc43)c(=O)n2-c2ccc(F)cc2)c1	-21.8% (inactive)	
CCCC[C@@H]1CN=C(N)N1CCc1cccc(F)c1		9.2 µM (active)
O=C(Nc1ccc(Cl)cc1)Nc1ccc(C(=O)N2CCOCC2)cc1	-16.9% (inactive)	
C=CCCC(=O)N1C[C@H]2CON(C)[C@H]2C[C@H]1c1cccc(Nc2ccccc2)c1	-9.96% (inactive)	
CCCn1c(N)c(C(=O)CSc2nnc3n2CCCCC3)c(=O)[nH]c1=O	-2.04% (inactive)	
COc1ccc(NC(=O)C/C(C)=N/NC(=O)c2cnccn2)cc1Cl	-9.25% (inactive)	
Cc1cc(-c2ccnc(-n3ncc(C(=O)NC(C)(C)CO)c3C3CC3)n2)c(C)s1	3.64% [at 9.04 µM] (inactive)	
O=C(COC(=O)c1ccc(Oc2ccccc2)cc1)Nc1nnc(-c2ccccc2)o1	-23.6% (inactive)	
COc1ccc(NC(=O)CN2C(=O)NC(C)(c3ccccc3)C2=O)cn1 (centres undefined)	-5.76% (inactive)	
CCc1ccccc1NC(=O)CSc1nnc(CCNC(=O)OC(C)(C)C)o1	4.67% (inactive)	
Cc1ccc2c(=O)c(C(=O)c3cccc(Cl)c3)cn(CC(=O)NCc3ccccc3)c2n1	-3.25% (inactive)	
CCOCCCn1c(SCC(=O)Nc2cc(OC)ccc2OC)nc2ccccc2c1=O		13 µM (active)

SMILES	activity change, negative = growth inhibition	Potency
CC1CCCCN1S(=O)(=O)CCNC(=O)c1ccccc1 (centres undefined)	-22.8% (inactive)	
Cc1ccc(N=C2SCCCN2C(=O)c2cccc(N3C(=O)CCC3=O)c2)cc1Cl	-4.22% (inactive)	
Cn1c(=O)c2c(nc(CN3CCOCC3)n2Cc2ccccc2)n(C)c1=O	-18.4% (inactive)	
Cc1cccc(NC(=O)c2nc(S(=O)(=O)Cc3ccccc3)ncc2Cl)c1		0.92 µM (active)
CCSc1nnc2c(n1)OC(c1ccc(OCC(=O)O)cc1)Nc1ccccc1-2 (centres undefined)	-10% (inactive)	
COc1cccc(CN2CCN(Cc3ccc4cccc(F)c4n3)CC2CCO)c1 (centres undefined)	-28.5% (inactive)	
O=C(CCNS(=O)(=O)c1ccccc1)NCCCc1ccccc1	-1.9% (inactive)	
Nc1ccc(N=Nc2ccccc2Cl)c(N)n1	-8.19% (inactive)	
COc1cccc(-n2nc(C(=O)N3CCN(Cc4ccccc4)CC3)c3ccccc3c2=O)c1		20.6 µM (active)
NC(=O)NCCCC(=O)O	0.521% (inactive)	
C[C@H]1Cn2cnc(C(=O)N[C@@H](Cc3c[nH]c4ccccc34)C(=O)OC(C)(C)C)c2C(=O)N1	0.235% (inactive)	
CCOc1ccc(S(=O)(=O)Nc2ccc(S(=O)(=O)Nc3cc(OC)ccc3OC)cc2)cc1	-1.74% (inactive)	
O=C1C(Sc2cccc(F)c2)=C[C@@]2(O)CC[C@@H](O)[C@]1(Sc1cccc(F)c1)[C@H]2O		16.4 µM (active)
Cc1c(O)cc2c(c1C)O[C@](C)(CCC[C@H](C)CCC[C@H](C)CCCC(C)C)CC2	-19.5% (inactive)	
COc1ccc(CCN(C)C(=O)C2CCCN(Cc3ccc(OC)c(OC)c3)C2)cc1OC (centres undefined)	34.4% (inactive)	
COc1ccccc1NC(=S)NC(=O)C(C)C	15.3% (inactive)	
Cc1ccc(S(=O)(=O)N2CCCCC2)cc1NC(=O)[C@@H]1CCCN1C(=O)c1cccs1	7.21% (inactive)	
Cc1ccc(C(=O)NNC2=Nc3cc([N+](=O)[O-])ccc3OC2)cc1	-2.68% (inactive)	
Cc1cc(C(=O)NNC(=S)NC(C)c2ccccc2)cs1 (centres undefined)		23.1 µM (active)
O=C(Nc1cccc2ncccc12)c1ccc(-c2ccc(Cl)cc2Cl)o1		20.6 µM (active)
Cc1ccc(-n2ncc3c(N4CCN(c5ccc(F)cc5)CC4)ncnc32)c(C)c1		11.6 µM (active)
Cc1ccc(CNC(=O)CCc2c(C)nc3c(c(C)nn3-c3ccccc3)c2C)cc1	-27.9% (inactive)	
Cn1cccc1C(C#N)c1ccccc1C#N (centres undefined)	-1.65% (inactive)	
Cc1cccc(S(=O)(=O)N(C)C[C@H]2OCc3cnnn3CCCC(=O)N([C@@H](C)CO)C[C@H]2C)c1	-21.2% (inactive)	
CCOc1ccc(C(=O)c2cn(Cc3ccc(F)cc3)c3ccc(F)cc3c2=O)cc1		18.4 µM (active)

SMILES	activity change, negative = growth inhibition	Potency
COC(=O)COc1ccc2c(=O)c(Oc3ccccc3Br)coc2c1	9.84% (inactive)	
CN1C=CC=C/C1=C1\SC(=S)N(Cc2ccccc2)C1=O	-9.03% (inactive)	
Cc1cc(-c2n[nH]c(=S)n2/N=C/c2ccco2)n[nH]1	1.05% (inactive)	
CCc1ccc(N(C(=O)c2csnn2)C(C(=O)NC2CCCCC2)c2ccncc2)cc1 (centres undefined)	5.47% (inactive)	
c1ccc(-c2cnc(CN3CCN(c4ccccc4)CC3)o2)cc1	0.628% (inactive)	
CC(NC(=O)Nc1ccc2c(c1)OCO2)c1ccncc1 (centres undefined)	12.1% (inactive)	
CCOc1ccc(OCc2cccc(C(=O)N(CC)CC)c2)cc1		20.6 µM (active)
O=C(CN1CCCCC1)Nc1ccccc1C(=O)NC1CC1	13.4% (inactive)	
COC(=O)c1sc(NC(=O)COC(=O)C2CCC2)c(C(=O)OC)c1C	-9.82% (inactive)	
COc1ccc(Nc2cc(C(=O)NCCCN(C)c3ccccc3)c3ccccc3n2)c(OC)c1		13 µM (active)
CC(C)CC(CCc1ccccc1)OS(N)(=O)=O (centres undefined)	-10.9% (inactive)	
CC1(C)C2CCC1(CS(=O)(=O)NCCc1c[nH]c3ccccc13)C(=O)C2 (centres undefined)	-2.02% (inactive)	
Cc1cc(Cl)ccc1OCc1nc(-c2ccncc2)no1	-25.7% (inactive)	
Cc1ccc(S(=O)(=O)N2CCC(C)CC2)cc1C(=O)NCc1ccccn1	-5.04% (inactive)	
Cc1c(NC(=O)C(C)OC(=O)c2cc3c4ccccc4n(C)c3s2)c(=O)n(-c2ccccc2)n1C (centres undefined)	-24.5% (inactive)	
CCOc1ccccc1NC(=O)NC1CCCCCCC1	-7.99% (inactive)	
CCOC(=O)c1cc2c(=O)n3ccccc3nc2n(CC2CCCO2)c1=NC(=O)c1ccccc1F (centres undefined)	-14.2% (inactive)	
CCOc1cccc(-n2nnnc2-c2ccc(OC)cc2)c1		2.91 µM (active)
COCCCn1c(=O)/c(=C/c2ccccc2OC(C)C)s/c1=C(\C#N)C(=O)Nc1ccc(C(=O)O)cc1		20.6 µM (active)
CC1CCCN(S(=O)(=O)c2ccc(-c3ccc(=O)[nH]n3)o2)C1 (centres undefined)	-5.64% (inactive)	
COc1cc(C(F)(F)F)nc2c(Br)c(C(C)(C)C)nn12	-7.92% (inactive)	
CCCCCCC(O)(CCN1CCCCC1)c1ccccc1 (centres undefined)	6.69% (inactive)	
S=C(NNC(=S)NC1CC2CCC1C2)NC1CC2C=CC1C2 (centres undefined)	-28.8% (inactive)	
CCN(CC)Cc1nc2sc(C)c(C)c2c(=O)[nH]1	-3.36% (inactive)	
CCCC(=O)Nc1ncnc2c1ncn2[C@@H]1O[C@@H]2OP(=O)(O)OC[C@H]2[C@H]1OC(=O)CCC	3.57% (inactive)	

SMILES	activity change, negative = growth inhibition	Potency
O=C(CSc1nccc(=O)[nH]1)Nc1ccc(N2CCOCC2)c(Cl)c1	-2.28% (inactive)	
COc1ccc(-c2nc3nc(C)cc(C)n3c2Nc2c(C)cccc2C)cc1		16.4 µM (active)
Cc1ccc(-c2nnc(SCc3ccccc3C)o2)cc1	-2.32% (inactive)	
Cc1c(Br)c([N+](=O)[O-])nn1C(C)C(=O)Nc1nccs1 (centres undefined)	-29.9% (inactive)	
CN(C)S(=O)(=O)c1ccc(C(=O)NCC2(N3CCOCC3)CCCCC2)cc1	-27% (inactive)	
Cc1cc(C(=O)NCCc2ccc(Cl)cc2)c(C)o1	-13.7% (inactive)	
Cc1nnc(OCC(=O)NCCC2=CCCCC2)c2ccccc12	3.47% (inactive)	
CC(=O)Nc1ccc(-c2cn3cccnc3n2)cc1	-9.08% (inactive)	
C=CCNC(=O)c1ccc2nc(-c3ccco3)c(-c3ccco3)nc2c1		11.2 µM (active)
COc1ccc(C(=O)N2CCCC(C(=O)c3ccccc3OC)C2)cc1OC (centres undefined)	3.42% (inactive)	
CCCC(=O)n1nc(-c2ccccc2)nc1N	-6.98% (inactive)	
Cc1cccc(C)c1NC(=O)CS(=O)CC(=O)N1CCN(c2ccccc2)CC1 (centres undefined)	-12.8% (inactive)	
O=C(CN1CCN(S(=O)(=O)/C=C/c2ccccc2)CC1)Nc1ccc(N2CCOCC2)cc1	4.47% (inactive)	
O=C(Nn1c(-c2ccccc2)nc2ccccc2c1=O)c1ccc([N+](=O)[O-])cc1	-5.8% (inactive)	
COc1cc2ccccc2cc1C(=O)Nc1nc(C)c(C(C)=O)s1	3.46% (inactive)	
CCN(CC)CCCNC(=O)CCn1nc(-c2ccc(Cl)cc2)ccc1=O	22.6% (inactive)	
CCCn1c(C)cc(/C=C(\C#N)C(=O)OCC(=O)N(C)c2c(N)n(Cc3ccccc3)c(=O)[nH]c2=O)c1C	-14% (inactive)	
CCOC(=O)c1csc(NC(=O)c2ccc(S(=O)(=O)N3CCCC3)cc2)n1	-29% (inactive)	
Oc1ccc2ccccc2c1N=Nc1nccs1		1.16 µM (active)
COc1cc2ccccc2cc1C(=O)N1CCOCC1	-0.501% (inactive)	
Cc1ccc(CCNC(=O)c2ccc(CS(=O)(=O)Cc3cccc(C)c3)o2)cc1		23.1 µM (active)
CCOC(=O)Cc1csc(NC(=O)C(C)(C)C)n1	-0.25% (inactive)	
Cc1cccc(NC(=O)CN2CCN(CC(=O)NCC3(N4CCCCC4)CCCCC3)CC2)c1C	-16.1% (inactive)	
O=C(C1CC1)N1N=C(c2ccc(Br)cc2)CC1(O)C(F)(F)F (centres undefined)	-23.5% (inactive)	
